Most compounds without a hit are left out; they make up all but 2.8% or so of the library.
TWEAK-Fn14 inh: TWEAK-Fn14 signaling inhibition | AID 1159606 | 360,000 tested, 2% active | TWEAK-stimulated Fn14 reporter cells, luciferase luminescence, 8 h | inhibition, % at 10 µM; in the data active = inhibition above about 50%
TROY NFkB inh: inhibitors of TROY-dependent NF-kB signaling | Q293 LMP1-TROYcd NF-kB luciferase reporter, 4 h | inhibition, % at 10 µM | 360,000 tested, 0.98% active;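 active = compounds whose plate-normalised and pattern-corrected inhibition of the luciferase reporter signal at the single screening dose is 50% or more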
EWS-Fli block: EWS/Fli transcriptional activity inhibition; A673 NR0B1-luciferase reporter, viability-normalised; inhibition, % at 12.6 µM; 350,000 tested, 0.67% active;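 active = mean inhibition of at least 50% after viability correction, with every replicate also passing that limit; inconclusive = mean reaches 50% but only one of two replicates passes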;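 note: firefly luciferase signal divided by Alamar Blue viability fluorescence both relative to DMSO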
PAX8 inh HTS: PAX8 transcriptional activity inhibition. RMG-I TPO-luciferase reporter, SteadyGlo, 24 h. 360,000 tested, 1.2% active. AID 652154. inhibition, % at 12.6 µM;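 active = mean replicate inhibition at least 60% with every replicate also reaching 60%; inconclusive = only one of the two criteria is met; inactive = mean below 60% and not all replicates reaching 60%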;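 note: luciferase light reporting Pax8 driven TPO promoter activity; plate controls were median of neutral control wells for no effect and mitoxantrone controls for full effect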
LGR2 inh: blocks bursicon-induced cAMP signaling via Drosophila LGR2 | HEK293 LGR2, CRE-luciferase, bursicon-stimulated, 4 h | inhibition, % at 9.99 µM | 380,000 tested, 0.35% active | AID 720647;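 active = drop in luminescence signal, shown as inhibition above about 50% in the replicate tests, limit read from the data, passing the limit was not always enough; inconclusive = probably only some replicates passing the limit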;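 note: agonist challenge used bursicon conditioned medium at about half maximal strength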
An asterisk follows results filed as active.

Screening CCc1ccc(-c2nc(CSCC(=O)N3CCN(c4ccccn4)CC3)c(C)o2)cc1 returned TWEAK-Fn14 inh 81*, TROY NFkB inh 62* and PAX8 inh HTS 25.
For CCOc1ccc(S(=O)(=O)Nc2ccc(C(=O)N(CC)CC(=O)NCc3cccs3)cc2)cc1 the results were TWEAK-Fn14 inh 74*, TROY NFkB inh 1, EWS-Fli block 3, PAX8 inh HTS 3 and LGR2 inh -5.
Screening O=C(NCc1cccnc1)c1cccc(NS(=O)(=O)c2ccc(Br)cc2)c1 returned TWEAK-Fn14 inh 17, TROY NFkB inh 14, EWS-Fli block 58*, PAX8 inh HTS 20 and LGR2 inh -3.
`CCOc1ccc(-c2cc(CCCC(=O)NCc3ccco3)no2)cc1` gave TWEAK-Fn14 inh 16, TROY NFkB inh 5, EWS-Fli block 71*, PAX8 inh HTS -1 and LGR2 inh -31.
`COc1ccccc1CNc1nc(NCc2ccccc2SC)c2sccc2n1` gave TWEAK-Fn14 inh 90*, TROY NFkB inh 55*, EWS-Fli block 27, PAX8 inh HTS 45 and LGR2 inh 19.
`O=C(O)c1c(F)c(F)cc2ccccc12` gave TWEAK-Fn14 inh 107*, TROY NFkB inh -2 and LGR2 inh -2.
For Cc1ccc(S(=O)(=O)N(C)C[C@H]2OCCCC[C@H](C)Oc3ccc(NS(=O)(=O)c4ccc(Cl)cc4)cc3C(=O)N([C@H](C)CO)C[C@H]2C)cc1 the results were EWS-Fli block -3, PAX8 inh HTS 31 and LGR2 inh 16.
O=[N+]([O-])c1cccc(S(=O)(=O)N2CCN(c3ccccn3)CC2)c1 was read as TWEAK-Fn14 inh 60*, TROY NFkB inh 9, EWS-Fli block -2, PAX8 inh HTS -10 and LGR2 inh 3.
Screening C[C@@H]1CCCCO[C@H](CN(C)Cc2ccc(Cl)c(Cl)c2)[C@H](C)CN([C@@H](C)CO)C(=O)c2cc(NC(=O)Nc3ccc(F)cc3)ccc2O1 returned TWEAK-Fn14 inh 27, TROY NFkB inh 7, EWS-Fli block 4, PAX8 inh HTS 75* and LGR2 inh -6.
`C[C@H](CO)N1C[C@H](C)[C@H](CN(C)Cc2ccc3c(c2)OCO3)OCc2ccccc2-c2ccccc2C1=O` gave EWS-Fli block 6, PAX8 inh HTS 31 and LGR2 inh -1.
For Cc1noc(C)c1NC(=O)N(C)C[C@H]1OCCCC[C@@H](C)Oc2ccc(NS(=O)(=O)c3cn(C)cn3)cc2C(=O)N([C@H](C)CO)C[C@@H]1C the results were EWS-Fli block -2, PAX8 inh HTS -6 and LGR2 inh 8.
Screening Fc1cccc(-c2cc3nc4c(c(N5CCC6(CC5)OCCO6)n3n2)CCCC4)c1 returned TWEAK-Fn14 inh 54* and TROY NFkB inh 42.
`CC(C)c1nnc(NC(=O)CCS(=O)(=O)c2ccccc2)s1` gave TWEAK-Fn14 inh -6, TROY NFkB inh 4, EWS-Fli block -8, PAX8 inh HTS inconclusive and LGR2 inh 1.
Cc1c([N+](=O)[O-])c2ccc(O)cc2n1-c1ccccc1 was read as TWEAK-Fn14 inh 56*, TROY NFkB inh 32, EWS-Fli block -17, PAX8 inh HTS -7 and LGR2 inh -7.
COc1cc2oc3ccc(C#Cc4ccc(N)cc4)cc3c(=O)c2cc1OC was read as TWEAK-Fn14 inh -87, TROY NFkB inh -90, EWS-Fli block -1, PAX8 inh HTS -105 and LGR2 inh -74.
For Cc1cc(C(=O)Nc2cccc3c2O[C@@H](CN(C)C(=O)NC(C)C)[C@H](C)CN([C@H](C)CO)C3=O)n(C)n1 the results were EWS-Fli block 18, PAX8 inh HTS -5 and LGR2 inh -7.
Screening CCOc1ccc(/C=C/C(=O)Nc2ccc(C(N)=O)cc2)cc1OC returned TWEAK-Fn14 inh -9, TROY NFkB inh 6 and LGR2 inh -2.
CC1(c2ccccc2)CC(C)(C)N2C(=O)C3(C(C#N)=C(N)Oc4cc(O)ccc43)c3cccc1c32 (stereo unspecified) was read as TWEAK-Fn14 inh 57*, TROY NFkB inh 33, EWS-Fli block 6 and LGR2 inh -3.
COc1ccc(S(=O)(=O)Nc2ccc3c(c2)C(=O)N([C@H](C)CO)C[C@H](C)[C@@H](CN(C)S(=O)(=O)c2c(C)noc2C)OCCCC[C@@H](C)O3)cc1 was read as EWS-Fli block -15, PAX8 inh HTS -2 and LGR2 inh -3.
CCOC(=O)/C(=C\c1cccnc1)C(=O)c1cc(C(C)=O)c(Nc2ccccc2)s1 was read as TWEAK-Fn14 inh 106* and TROY NFkB inh 86*.
C[C@H]1CN([C@@H](C)CO)C(=O)c2cc(C#CC3(O)CCCC3)cnc2O[C@H]1CN(C)Cc1ccccn1 was read as EWS-Fli block -1, PAX8 inh HTS -4 and LGR2 inh 2.

Bioassay records from PubChem BioAssay.
